# Assay results reported in PubChem BioAssay AID1063 (University of Pittsburgh Molecular Library Screening Center, 2008).
# In all, about 200,000 compounds went through this assay and about 18,000 (9%) were called active. The full list was thinned out, with actives kept by preference. Unmarked numbers belong to inactive results. Rule as the data show it: active = inhibition above about 50%; inactive = the rest.
# Assay: Leishmania major promastigote growth inhibition, primary screen (AID 1063);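 also: promastigotes grown with compound for 44 hours at 28 °C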
# Settings: Leishmania major promastigotes, resazurin fluorescence viability; at 10 µM; stronger effect = higher value
row,SMILES,inhibition
1,O=C(c1ccc(N2CCOCC2)c([N+](=O)[O-])c1)N1CCN(S(=O)(=O)c2cccs2)CC1,26.9%
2,CC1(C)CC(=O)C(CC(=O)N2CCC(Cc3ccccc3)CC2)C(=O)C1,-0.44%
3,CC(=O)Nc1cccc(-c2nc3ccccc3s2)c1C,17.8%
4,COCCNC(=O)c1ccc(N2CCC3(CC2)OCCO3)c([N+](=O)[O-])c1,73.7% (active)
5,CC(C)(C)n1ncc2c(=O)n(Cc3ccc(Cl)cc3)cnc21,0.21%
6,CC1=C(C(=O)N(C)C)C(c2ccccc2OC(F)F)NC(=O)N1 (configuration not stated),-4.21%
7,O=C(Nc1ccccc1)/C(=C/c1ccc([N+](=O)[O-])cc1)NC(=O)c1ccccc1,-0.93%
8,CCOC(=O)C1CCN(c2ncnc3c2c(-c2ccccc2)cn3-c2ccc(C)cc2)CC1,-6.27%
9,C=CCn1c2ccccc2c2nnc(SC(CC)C(=O)Nc3nc(C)c(C(=O)OCC)s3)nc21 (configuration not stated),62.5% (active)
10,Cc1cccc(-c2ncc(CN3CCC(CO)(CCCc4ccccc4)CC3)cn2)c1,15.9%
11,OC(COc1ccc2c(c1)CCC2)CN1CCN(c2cccc(Cl)c2)CC1 (configuration not stated),98.7% (active)
12,CCN(CC)CCCNC(=O)Cn1cnc2sc(C)c(S(=O)(=O)N3CCN(c4ncccn4)CC3)c2c1=O,1.29%
13,COc1ccccc1NC(=O)COc1ccc(C(=O)OCC(=O)N(C(C)C)C(C)C)cc1OC,-1.06%
14,COc1ccc2nc(Nc3nc(-c4ccncc4)cs3)sc2c1,7.68%
15,O=C(CN1C(=O)C2C3CCC(C3)C2C1=O)Oc1ccc2ccccc2c1 (configuration not stated),7.23%
16,CSc1ccccc1NC(=O)CN(C)CC(=O)Nc1ccc(Cl)cc1[N+](=O)[O-],12%
17,CCOC(=O)C1(Cc2cccc(OC)c2)CCN(C(C)COC)CC1 (configuration not stated),2.55%
18,O=C(Cc1c(F)cccc1Cl)Nc1ccc(-n2cnnn2)cc1,1%
19,Cc1ccc(N(Cc2cc3ccccc3[nH]c2=O)C(=O)c2cccs2)cc1,75.4% (active)
20,O=C(/C=C/Sc1ncn[nH]1)c1ccc(Cl)cc1,100% (active)
21,O=C(c1ccncc1)c1ccc([N+](=O)[O-])cc1,5.83%

row,SMILES,inhibition
1,COc1ccc(NC(=O)N2CCC(Cc3ccccc3)CC2)cc1,-0.62%
2,COc1ccc2nc(SCc3ccccc3)nc(C)c2c1,-8.99%
3,COc1cccc(C2c3[nH]c4ccccc4c3CCN2Cc2cccc(C)n2)c1 (configuration not stated),82.2% (active)
4,COC(=O)NNC1=CC(=O)CC(C)(C)C1,-0.84%
5,CN(C)S(=O)(=O)c1ccc2oc(SCC(=O)Nc3ccccc3F)nc2c1,2.57%
6,O=C(COc1ccc(Br)cc1F)NC1CCN(Cc2ccccc2)CC1,93.2% (active)
7,CN1CCN(/N=C2/C(=O)Nc3ccc([N+](=O)[O-])cc32)CC1,-2.49%
8,N#C/C(=C/c1ccc(N2CCOCC2)o1)C(=O)N1CCOCC1,54.5% (active)
9,Cc1nnc(SCCCCSc2nnc(C)c(=O)[nH]2)[nH]c1=O,-5.64%
10,COc1cccc(CNC(=O)CCC2CCCN(C(=O)c3cc(C)[nH]n3)C2)c1 (configuration not stated),-7.13%
11,OCCC1CN(Cc2cccc(O)c2)CCN1CCc1ccccc1 (configuration not stated),-0.63%
12,COc1ccnc(Oc2ccccc2)c1-c1ncn[nH]1,-5.3%
13,COc1cccc(NC(=S)NCc2ccccn2)c1,-4.83%
14,CCOc1c(CNCc2ccc(C(=O)O)cc2)cccc1OC,-5.92%
15,Cn1cc(Cl)c(C(=O)NNC(=S)Nc2cccc(Cl)c2)n1,-7.35%
16,COC(C(=O)Nc1ccc(C(C)=O)cc1)c1ccccc1 (configuration not stated),-5.21%
17,CC(C)CNC(=O)/C=C/C(=O)O,1.32%
18,CN1CCN(CCCCOc2ccccc2-c2ccccc2)CC1,44.5%
19,COc1ccc(-c2cc(C)nc3nc(N)nn23)cc1,0.56%
20,COc1ccc(Cl)cc1C(=O)NNC(=S)NC(=O)/C=C/c1ccco1,18.7%
21,CCN(CC)S(=O)(=O)c1ccc(OC(C)C)c(N)c1,-4.13%

row,SMILES,inhibition
1,Cc1nnc(SCC(=O)NNC(=O)c2ccc(Cl)cc2)n1CC1CCCO1 (configuration not stated),-2.51%
2,O=C(Nc1ccc(F)cc1)N1CCN(c2ccc(F)cc2)CC1,-0.19%
3,Cc1ccc(N(C(=O)Cc2cccs2)C2C=CS(=O)(=O)C2)cc1Cl (configuration not stated),3.36%
4,O=C(c1ccc(F)cc1)n1cc(C(=S)N2CCOCC2)c2ccccc21,-2.86%
5,CC(C)(O)C#Cc1ncc(C(F)(F)F)cc1Cl,-3.82%
6,COc1cccc(NC(=S)N(Cc2ccc(C)cc2)Cc2ccccn2)c1,94.4% (active)
7,CC(=O)N1CCN(c2ccc(NCc3ccc(C(C)C)cc3)cc2)CC1,81.4% (active)
8,CN1CCN(Cc2nc3c(c(=O)n(C)c(=O)n3C)n2Cc2cccc3ccccc23)CC1,58.8% (active)
9,COc1cc(CNc2ncn[nH]2)ccc1OCc1ccccc1C,-5.58%
10,Cc1ccc(C(=O)NC(=S)Nc2ccccc2C)cc1,0.17%
11,Cc1nn(CC(=O)NCc2ccccn2)c(C)c1[N+](=O)[O-],-2.73%
12,COc1ccccc1NC(=O)c1ccc(C)s1,13.5%
13,O=C(CSc1nc2ccccc2o1)N1CCN(c2ccc(Cl)cc2)CC1,0.01%
14,c1ccc(-c2nc(NCc3ccco3)c3ccccc3n2)cc1,66.3% (active)
15,CC1=CC2=NC(=O)CC(C)(C(=O)N(CC(=O)NC(C)(C)C)Cc3ccccc3)N2C=C1 (configuration not stated),-6.31%
16,CCc1nnc(NC(=O)CCN(c2ccc(C)cc2)S(=O)(=O)c2ccccc2)s1,71.3% (active)
17,CCOc1ccc(N2C(=O)CN(c3cccc4ccccc34)C2=S)cc1,-2.38%
18,CC(C)(C)c1ccc(C(=O)CSc2ncn[nH]2)cc1,-1.37%
19,O=C(O)c1ccn(COc2ccc(Br)cc2)n1,-6.55%
20,CCN(c1ccccc1)S(=O)(=O)c1ccc2[nH]c(=O)[nH]c2c1,-5.33%
